# This is part of a sample that, as a whole, favours compounds with a hit. Of some 83,000 tested, about 20% had one in any assay.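 The endpoint reported here, percent growth, reads 100 for growth as untreated, 0 for no net growth and -100 for all cells dead.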 Unmarked numbers belong to inactive results. The source made the active and inactive calls. The calls were made as follows: active = growth percent below 10; inactive = the rest.
# Experiments:
# Experiment in all cases: NCI-60 one-dose screen, 48 h (100 = growth as untreated, 0 = no growth, -100 = all killed)
# Conditions in all cases: 10 µM unless noted
# HCT-15 colon = tested on: HCT-15 colon
# HT29 colon = tested on: HT29 colon
# SNB-75 CNS = tested on: SNB-75 CNS
# SNB-19 CNS = tested on: SNB-19 CNS
# U251 CNS = tested on: U251 CNS
# PC-3 prostate = tested on: PC-3 prostate
# SK-MEL-5 melanoma = tested on: SK-MEL-5 melanoma
# UACC-62 melanoma = tested on: UACC-62 melanoma
# LOX IMVI melanoma = tested on: LOX IMVI melanoma
# SK-MEL-28 melanoma = tested on: SK-MEL-28 melanoma
# SK-MEL-2 melanoma = tested on: SK-MEL-2 melanoma
# EKVX NSCLC = tested on: EKVX NSCLC
# SN12C renal = tested on: SN12C renal
# UO-31 renal = tested on: UO-31 renal
# TK-10 renal = tested on: TK-10 renal
# ACHN renal = tested on: ACHN renal
# CAKI-1 renal = tested on: CAKI-1 renal
# A498 renal = tested on: A498 renal
# CCRF-CEM leukemia = tested on: CCRF-CEM leukemia
# MOLT-4 leukemia = tested on: MOLT-4 leukemia
Structure (SMILES),growth (HCT-15 colon),growth (HT29 colon),growth (SNB-75 CNS),growth (SNB-19 CNS),growth (U251 CNS),growth (PC-3 prostate),growth (SK-MEL-5 melanoma),growth (UACC-62 melanoma),growth (LOX IMVI melanoma),growth (SK-MEL-28 melanoma),growth (SK-MEL-2 melanoma),growth (EKVX NSCLC),growth (SN12C renal),growth (UO-31 renal),growth (TK-10 renal),growth (ACHN renal),growth (CAKI-1 renal),growth (A498 renal),growth (CCRF-CEM leukemia),growth (MOLT-4 leukemia)
CCN(CC)CCN1C(=O)c2c(c3c4ccccc4[nH]c3c3ccc4ccccc4c23)C1=O,-74.4% (active),-45.5% (active),76.1%,84.9%,-89.3% (active),-74.6% (active),-23% (active),76.8%,-88.3% (active),0.268% (active),97.7%,18.6%,-89.2% (active),14.3%,-86.2% (active),36.6%,50.7%,35.1%,-8.15% (active),-29.5% (active)
NC(=O)c1ccccc1OCC(=O)Nc1ccc(Cl)c(Cl)c1,102%,113%,83.3%,93.2%,97.3%,106%,99.9%,83.3%,108%,107%,107%,92.2%,101%,84.1%,143%,89.3%,70.6%,93.7%,92.3%,89%
Fc1cc2[nH]ncc2c2c3c(c(-c4cn[nH]c4C(F)(F)F)nc12)CCCC3,4.79% (active),6.14% (active),-26.5% (active),8.83% (active),-0.282% (active),34.6%,-66.3% (active),-4.44% (active),-50.6% (active),0.426% (active),-22.1% (active),8.29% (active),4.98% (active),-7.31% (active),-8.31% (active),0.165% (active),-7.15% (active),-63.9% (active),1.34% (active),10.9%
c1cc(OCCN2CCCC2)ccc1CNc1ccc2nc(CCC3CCCCC3)[nH]c2c1,3.99% (active),7.25% (active),64.1%,68.7%,4.28% (active),52%,-96.5% (active),62.8%,-78.5% (active),-85.3% (active),35.6%,80.9%,71.3%,9.54% (active),95.1%,60.4%,4.69% (active),34.2%,12.7%,9.92% (active)
CC1=C2[C@@H](CC1)[C@]1(C)O[C@@](C3CCNCC3)(C[C@H]1OC(=O)CO)[C@H]2OC(=O)/C=C/c1ccccc1,93.4%,43.2%,68.9%,90.6%,44.3%,66.6%,94.8%,93.3%,87.1%,94.1%,106%,91.8%,53.1%,60.1%,97.3%,47%,49.1%,9.48% (active),78.9%,78.1%
O=C1c2cccnc2C(=O)c2c1c(C(=O)OCCc1ccccn1)c1ccccn21,-75.9% (active),-75% (active),-85.3% (active),-38.7% (active),-82.5% (active),-3.59% (active),-94.2% (active),-55.6% (active),-50% (active),-33.3% (active),-35.4% (active),25.4%,-33.4% (active),-48.7% (active),-43.9% (active),-48.5% (active),8.74% (active),-57% (active),-14.1% (active),-0.142% (active)
Nc1ncnc2c1N=C(c1ccc(Cl)cc1)CC(c1cccc(Nc3ccnc4cc(Cl)ccc34)c1)N2 (stereo not given),21.1%,36.3%,60.4%,79.6%,50%,55.4%,61.9%,81.2%,45.5%,86.8%,76.6%,59.4%,67.1%,47.2%,117%,84.2%,65.7%,51.1%,4% (active),12.3%
COc1ccc2c(c1)CC[C@@H]1[C@@H]2CC[C@]2(C)C3C(=CC(COC(C)=O)C4C(=O)N(c5ccc(Cl)cc5)C(=O)C43)C[C@@H]12 (stereo not given in full),94.3%,90%,90.5%,110%,102%,82%,93.4%,83.2%,94%,106%,108%,108%,101%,79.1%,120%,95.8%,108%,108%,75.5%,63.9%
O=C(O)c1cn(C2CC2)c2cc(N3CCN(C(=O)N/N=C/c4cccc5ccccc45)CC3)c(F)cc2c1=O,97.9%,105%,97%,85.9%,100%,105%,94%,88.7%,67.8%,98.1%,101%,102%,96.6%,80.1%,94.1%,101%,90.1%,86.1%,112%,100%
COCC(=O)Oc1cc(-c2ccc(C)cc2C)c(OC(=O)COC)c(-c2ccc(C)cc2C)c1,10.2%,34.3%,80.4%,60.9%,46.7%,43.4%,13.7%,45.1%,35.6%,87.9%,28.9%,57.1%,56.4%,47.7%,70.9%,-18% (active),9.83% (active),68.7%,38.9%,21.7%
Nc1cccc(-c2ccc(COc3ccc(CC4SC(=O)NC4=O)cc3)cc2)c1 (stereo not given),34.3%,100%,54.4%,69.3%,45.9%,59.7%,14.8%,55.4%,57.5%,55.9%,52.3%,62.2%,68.6%,53.3%,91.5%,62.6%,47.3%,110%,52.3%,43.2%
CC/C(=C(\c1ccc(Cl)cc1)c1ccc(OCCN2CCCCC2)cc1)c1ccc(O)cc1,2.22% (active),-37.2% (active),40.5%,61.1%,0.575% (active),30.4%,2.53% (active),71%,-91.5% (active),-63.4% (active),57.2%,68%,62.5%,38.4%,68.5%,60.4%,62.3%,87.2%,23.1%,-5.41% (active)
COc1ccc(Oc2ccc(/C=C/C(=O)c3cc4ccccc4oc3=O)cc2)cc1,80.5%,108%,50.2%,91.7%,87%,75.3%,92.7%,76.7%,70.7%,98.6%,102%,94.5%,86.1%,48%,147%,91.3%,74.8%,121%,28.1%,57.9%
CC(C)(Sc1cc(C(C)(C)C)c(O)c(C(C)(C)C)c1)Sc1cc(C(C)(C)C)c(OC(=O)CCC(=O)O)c(C(C)(C)C)c1,22%,24.2%,94.2%,47.4%,34.4%,35.5%,50.1%,6.79% (active),56.1%,54.1%,23.4%,44.1%,34.2%,33.2%,60.5%,44.5%,54.5%,63.6%,35.8%,73.3%
COc1ccc(-c2nc(SCC(=O)Nc3nc4ccc(C)cc4s3)[nH]c(=O)c2C#N)cc1OC,104%,107%,60.4%,101%,104%,93.2%,97.7%,94.4%,90.4%,108%,115%,97%,95.9%,61%,164%,96.3%,74.7%,102%,110%,99.4%
